# CYP2C19 inh – blocks human cytochrome P450 2C19; P33261; CYP2C19 Supersomes, luciferin-H EGE luminescence, 30 min; inhibition, % at 5 µM; actives 21% (n = 96,000); AID 778;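 active = CYP2C19 inhibition above a set limit at 5 µM in the primary screen, cut at about 50% in these data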;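 note: plate controls were negative control wells for no effect and 2.5 mM tranylcypromine positive control for full effect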
# PLAP act – activators of human placental alkaline phosphatase; P05187; purified PLAP enzyme, luminescent substrate read-out; hits give high values; activation fold at 20 µM; actives 1.2% (n = 96,000); AID 696; in the data active = activation fold above about 2
# CYP2C9 activ – activators of human CYP2C9 | AID 1024 | actives 1.4% (n = 96,000) | recombinant CYP2C9, luciferin-H conversion, luminescence; hits give high values; factor 1 = untreated enzyme, 0 = blocked | activation factor at 5 µM;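 active = activation factor of 2 or more for CYP2C9 at a 5 µM dose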;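 note: 0 = sulfaphenazole-blocked wells and 1 = vehicle-only wells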
# Target sequence (P11712 whole entry, looked up): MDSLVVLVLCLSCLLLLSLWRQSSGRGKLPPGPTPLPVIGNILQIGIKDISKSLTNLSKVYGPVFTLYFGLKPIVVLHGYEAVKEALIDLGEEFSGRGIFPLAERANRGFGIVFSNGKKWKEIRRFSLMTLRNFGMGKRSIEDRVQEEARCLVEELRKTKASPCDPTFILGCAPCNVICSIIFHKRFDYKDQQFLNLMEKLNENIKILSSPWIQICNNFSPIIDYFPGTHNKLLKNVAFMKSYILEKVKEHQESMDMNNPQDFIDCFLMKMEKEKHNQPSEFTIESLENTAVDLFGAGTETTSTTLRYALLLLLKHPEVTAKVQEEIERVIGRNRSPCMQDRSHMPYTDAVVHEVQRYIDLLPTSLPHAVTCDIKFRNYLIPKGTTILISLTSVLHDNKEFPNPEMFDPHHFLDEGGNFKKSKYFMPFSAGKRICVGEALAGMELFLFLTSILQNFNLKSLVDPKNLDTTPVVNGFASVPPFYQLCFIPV
# CYP2C19 activ – increases human CYP2C19 enzyme activity; P33261; recombinant CYP2C19, luciferin-H EGE luminescence; hits give high values; 0 = fully inhibited enzyme, 1 = untreated enzyme; activation factor at 5 µM; 96,000 tested, under 10 active;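 active = activation factor of at least 2 at 5 µM in the primary screen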;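 note: 0 = wells with 2.5 mM tranylcypromine and 1 = vehicle-only wells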
# CYP2C9 inh – blocks human cytochrome P450 2C9; P11712; CYP2C9 Supersomes, luciferin-H conversion, luminescence; inhibition, % at 5 µM; actives 20% (n = 96,000); AID 777;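 active = blocking of liver enzyme CYP2C9 beyond about 50% at 5 µM, limit read from the data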
# * hit, by the source's call. A selection: hits, their analogues and other compounds. The true share with any hit is near 31%.
SMILES,CYP2C19 inh,PLAP act,CYP2C9 activ,CYP2C19 activ,CYP2C9 inh
CCN(CC)S(=O)(=O)c1ccc(Oc2ccc(S(=O)(=O)N(CC)CC)cc2)cc1,67.2*,1.6,0.1,0.3,87.3*
CCc1ccc(OCC(=O)N2CCN=C2c2ccccc2)cc1,33.3,1,0.6,0.7,36.8
COCc1cc(=O)[nH]c(/N=C(\N)Nc2ccc(Oc3ccccc3)cc2)n1,4.1,1.7,0.9,1,14.6
Nc1nonc1C(=O)NCCNCc1cc(Br)ccc1OCc1ccc(F)cc1,35.0,1,0.8,0.7,24.9
Cc1cccc(NCCC(=O)c2ccc(Br)cc2)c1,32.4,1,0.8,0.7,22.6
Cc1cccc(OCCOC(=O)C2CCN(S(=O)(=O)c3cccs3)CC2)c1,46.7,1.2,0.3,0.5,65.3*
COc1ccc(-n2ncc(S(=O)(=O)c3ccccc3)c2-c2ccc(Cl)cc2)cc1,40.1,1.4,0.3,0.6,72.4*
Cc1cc(NC(=O)CN2CC(C)OC(C)C2)n(-c2nc3ccccc3s2)n1 (stereo not given),56.8*,1.4,0.4,0.4,55.9*
COC(=O)c1ccc(OCC(O)CN2C(=O)NC(C)(C)C2=O)cc1 (stereo not given),38.3,1.1,0.9,0.6,14.1
CN(C)S(=O)(=O)c1cccc(C(=O)NCCc2ccccc2)c1,4.2,1.1,1,1,-4.1
CCOC(=O)CCCCC(=O)c1[nH]c(=O)[nH]c1CSc1nc(C)cc(C)n1,12.8,2*,0.7,0.9,26.7
COc1ccc(CCNC(=O)CSc2nnnn2-c2ccccc2)cc1,75.7*,1.1,0.2,0.2,77.8*
COc1ccc(N(CC(=O)Nc2cccc(C)c2C)S(=O)(=O)c2c(C)n[nH]c2C)cc1,54.5*,1.8,0.5,0.5,50.8*
O=C(c1cccs1)n1cc(C(=S)N2CCOCC2)c2ccccc21,67.7*,0.9,0.9,0.3,11.8
O=C(CN1C(=O)C2CC=CCC2C1=O)NC1=NCCS1 (stereo not given),-0.7,1.1,1,1,2.3
COc1ccc(C(=O)Nc2oc(-c3ccccc3)c(-c3ccccc3)c2C#N)cc1OC,23.5,1.4,0.3,0.8,73.7*
Cc1ccc2nc(NC(=O)CSCc3ccccc3)sc2c1,4.5,0.8,1,1,3.0
COCCOC(=O)c1[nH]c2c(c1C)C(=O)CC(c1ccc(N(C)C)cc1)C2 (stereo not given),88.2*,1.3,0.1,0.1,93.2*
Cc1ccc(-c2noc(CN(C(=O)Cc3ccccc3)C(C)C)n2)cc1,74.5*,1.6,0.2,0.3,77.8*
COC(=O)c1ccc(NS(=O)(=O)c2ccc3c(c2)oc(=O)n3C)cc1,89.1*,1.2,0.1,0.1,90.2*
COc1ccc(N2CCN(C(=O)CCCn3c(=S)[nH]c4cc5c(cc4c3=O)OCO5)CC2)cc1,-4.2,0.9,0.3,1,74.0*
COc1ccc(NC(=O)N(CCN2CCCC2)Cc2cc3cc(OC)c(OC)cc3[nH]c2=O)cc1,2.4,1.6,0.3,1,75.0*
Cc1c(C(=O)O)c(=S)sn1CCOc1ccccc1,0.9,1,1,1,0.5
Cc1ccc(NC(=S)NCc2cccs2)c(C)c1,72.7*,0.8,0.8,0.3,15.7
CCOC(=O)COc1ccc(CCNC(C)=O)cc1,-12.7,1,2.1*,1.1,-110.9
SMILES,CYP2C19 inh,PLAP act,CYP2C9 activ,CYP2C19 activ,CYP2C9 inh
CCC(C)(C)n1nnnc1C(c1ccc(OC)c(OC)c1)N1CCN(c2cccc(OC)c2)CC1 (stereo not given),55.9*,1.7,0.1,0.4,86.4*
Cc1ccc(NC(=O)COc2ccc3oc4c(c3c2)CCCC4)nc1,31.4,1,0.4,0.7,55.2*
CCOC(=O)N/C(N)=N/c1nc2ccccc2s1,26.5,1.6,1,0.7,-3.1
O=C(Nc1cnn(C23CC4CC(CC(C4)C2)C3)c1)c1cnn2cccnc12,0.3,1.1,1.1,1,-14.6
Cc1ccc(NC(=O)Cn2cncc2-c2ccc([N+](=O)[O-])cc2)cc1C,24.3,1.1,0.9,0.8,7.0
CCn1cc(C(=O)N2CCc3ccccc32)c(=O)c2cc(S(=O)(=O)N3CCOCC3)ccc21,7.8,1.4,0.8,0.9,15.7
O=C(OCc1cc2ccccc2[nH]c1=O)C1CCCO1 (stereo not given),2.6,1,1,1,-4.0
Cc1ccc(S(=O)(=O)NCCOc2nc(N3CCOCC3)nc(N3CCOCC3)n2)cc1,23.9,1.2,0.6,0.8,35.5
O=C(C1CC1)N1CCc2cc(S(=O)(=O)NCC3COc4ccccc4O3)ccc21 (stereo not given),72.1*,0.9,0.5,0.3,51.7*
O=c1c2cc3c(cc2[nH]c(=S)n1CCN1CCOCC1)OCO3,-4.1,1,0.8,1,17.1
c1cnn(-c2nc(N3CCOCC3)nc(N3CCOCC3)n2)c1,-12.3,1.1,0.5,1.1,52.6*
COc1ccc(-c2cnc(SCC(=O)Nc3ccc4c(c3)OCO4)n2Cc2ccco2)cc1,95.9*,1.8,0,0,99.5*
CCOC(=O)C(C(=O)Nc1cccc(C)c1)C1CCCCC1 (stereo not given),82.4*,0.9,0.4,0.2,55.1*
O=C(CCSc1nccn1Cc1ccccc1)N1CCOCC1,14.8,1.3,1.2,0.9,-19.6
O=C(NCc1ccc2c(c1)OCO2)c1ccncc1,68.0*,1,0.7,0.3,25.5
COc1ccc(-c2ncncc2-c2csc(C)n2)c(O)c1OC,63.2*,1.3,0.5,0.4,51.5*
Cc1cc(C)n(C(=O)Cc2cn3ccsc3n2)n1,16.4,1,1,0.8,4.8
CCn1c(-c2ccccc2)ccc(C#N)c1=O,39.4,1,0.6,0.6,44.2
Cc1noc(C)c1COc1cccc(C(=O)NCc2cccc(Cl)c2)c1,41.9,1.1,0.5,0.6,51.5*
Cc1cccc(OCCCC(=O)Nc2ccc(Br)cc2)c1,58.7*,0.9,0.6,0.4,41.8
CCOC(=O)CSc1nnc(CNc2ccc(Cl)cc2)n1-c1ccccc1,49.1,1.4,0.6,0.5,37.5
CC(C)Sc1nc(N2CCOCC2)c2c(c1C#N)CC(C)(C)N(C)C2,64.4*,2*,0,0.4,96.8*
O=C(OC(C(=O)NCc1ccc2c(c1)OCO2)c1ccc(Cl)cc1)c1ccco1 (stereo not given),85.0*,0.7,0,0.2,98.2*
CCOc1cc(C2Nc3ccccc3C(=O)N2c2ccccc2)ccc1O (stereo not given),61.9*,0.9,0,0.4,95.5*
O=C(/C=C/c1cccc(C(F)(F)F)c1)Nc1cccc(C(F)(F)F)c1,10.1,0.8,2.9*,0.9,-186.7
CCSc1nnc(NC(=O)CSc2nccn2-c2cc(C)cc(C)c2)s1,18.4,1,0.5,0.8,50.0*
